Experimental data reported in the supplement of paper PMC11482750.
± gives the standard deviation of the averaged measurements.

What follows are targets tested with CCOC(C)=O [ethyl acetate] (assay: control-subtracted net OSN firing rate; higher = stronger neuronal activation). Conditions: odorant dilution (vol/vol): 1/100.
Description: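 Single sensillum recordings from olfactory sensory neurons. The neurons sit in the maxillary palp or antennal sensilla of D. melanogaster (wild type, mutants, or at1 empty-neuron lines expressing Or42a homologs or the A181D S307P mutant) and of four Scaptomyza species. Each odorant was given as a 1 s pulse from 20 µl loaded on filter paper at 1:100 vol/vol, diluted in mineral oil (γ-hexalactone in DMSO). Spikes were counted in a 0.5 s window starting 0.2 s after onset, background was subtracted, the count was doubled, and the mean solvent-control response was subtracted.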

Target	control-subtracted net OSN firing rate
Canton-S (D. melanogaster) pb2b	4 ± 6.4 spikes/s
Canton-S (D. melanogaster) pb3a	1.33 ± 8.4 spikes/s
Canton-S (D. melanogaster) pb1a	89.1 ± 27 spikes/s
S. flava pb1b-like	-6.33 ± 12 spikes/s
S. hsui pb2b-like	53 ± 37 spikes/s
S. flava pb3a-like	6.67 ± 11 spikes/s
S. pallida pb3a-like	8.67 ± 14 spikes/s
S. pallida pb2b-like	9.33 ± 10 spikes/s
Canton-S (D. melanogaster) pb1b	-7.33 ± 9.6 spikes/s
S. pallida pb1a-like	80.3 ± 20 spikes/s
S. hsui pb3a-like	-4.33 ± 11 spikes/s
S. hsui pb2a-like	8 ± 5.1 spikes/s
Canton-S (D. melanogaster) pb3b	0.333 ± 9.4 spikes/s
S. pallida pb2a-like	7.33 ± 11 spikes/s
S. flava pb2b-like	0.333 ± 7.3 spikes/s
S. flava pb3b-like	0.333 ± 9.7 spikes/s
Canton-S (D. melanogaster) pb2a	4.57 ± 6.5 spikes/s
S. pallida pb3b-like	28.7 ± 25 spikes/s
S. pallida pb1b-like	-12.7 ± 9.3 spikes/s
S. hsui pb1b-like	-16.7 ± 9.4 spikes/s
S. hsui pb1a-like	98.3 ± 21 spikes/s
S. hsui pb3b-like	-2.33 ± 2.3 spikes/s
S. flava pb1a-like	61.7 ± 23 spikes/s
S. flava pb2a-like	-1.67 ± 5.7 spikes/s
